Assay [1] concerns the target Tumor necrosis factor receptor superfamily member 10B (Homo sapiens) (UniProt O14763). The assay is described as follows: viability loss of caspase-8 NB7 cells with TRAIL – with/without TRAIL, luminescence panel, confirmation (AID 651596). The following applies: NB7 neuroblastoma + caspase-8, TRAIL sensitization, NB7 Caspase-8, with TRAIL, mean of runs, at 10 µM, stronger effect = higher value.

Assay in assay [2]: as above
The following applies: NB7 neuroblastoma + caspase-8, without TRAIL, NB7 Caspase-8, without TRAIL, mean of runs, at 10 µM.

The structures appear in SMILES notation.

Chain of Tumor necrosis factor receptor superfamily member 10B (Homo sapiens) (O14763 whole entry, looked up): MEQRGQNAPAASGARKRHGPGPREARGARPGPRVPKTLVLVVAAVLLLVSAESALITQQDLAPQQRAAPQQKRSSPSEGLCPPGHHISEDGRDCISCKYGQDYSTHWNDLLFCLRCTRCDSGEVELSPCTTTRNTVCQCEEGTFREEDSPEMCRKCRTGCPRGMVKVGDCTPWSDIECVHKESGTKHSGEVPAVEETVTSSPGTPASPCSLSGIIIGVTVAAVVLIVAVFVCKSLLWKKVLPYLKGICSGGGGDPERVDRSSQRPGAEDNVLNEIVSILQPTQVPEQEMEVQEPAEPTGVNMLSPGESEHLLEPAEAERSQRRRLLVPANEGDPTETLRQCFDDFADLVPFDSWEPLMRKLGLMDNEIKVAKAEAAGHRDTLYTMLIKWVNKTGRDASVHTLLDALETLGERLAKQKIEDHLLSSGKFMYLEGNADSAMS

Take `Cc1ccc2nc(NC(=O)c3ccc(-c4nc5ccccc5s4)s3)sc2c1`: the activity in assay [1] stood at 56.8%; in assay [2], 17%.

`O=C(Nc1ccc2ccccc2c1)c1ccc(Cl)cc1Cl`: the results for the activity in assay [1] and in assay [2] were 63.9% and 60.5%, respectively.

Turning to `CCCCCCCCOC(=O)c1cc([N+](=O)[O-])c(Sc2ncnc3nc[nH]c23)c([N+](=O)[O-])c1`, the activity in assay [1] was 64.1%; in assay [2], 62%.

Turning to `CCOc1ccc(-c2ccc(SCC)nn2)cc1`, the activity came out at 75.4% in assay [1] and 71.5% in assay [2].

Consider `Cc1cc(C(=O)Nc2sc3c(c2C#N)CCCC3)no1`, for which the activity in assay [1] is 53%; in assay [2], 52.5%.

On to `CC(C)c1ccc(/C=C/c2ccc(=O)n(C)n2)cc1`, for which the activity in assay [1] amounted to 68.1%; in assay [2] it was 66.6%.

Take `C/C(=N\NC(=O)c1ccccc1O)c1ccc(Br)s1`: the activity in assay [1] is 57.8%; in assay [2], 69.5%.

For `COC(=O)c1ccccc1NC(=O)c1nc(S(=O)(=O)Cc2ccccc2)ncc1Cl`, the activity in assay [1] was 84.1%; in assay [2], 99.6%.

With `CC1(C)N=C(N)N=C(N)N1c1ccc(OCCCOc2ccccc2)c(Cl)c1`, the activity in assay [1] was 59.8%; in assay [2] it was 64.1%.

For the molecule `O=C(Nc1cccc(Oc2ccc(C(=O)O)c(C(=O)O)c2)c1)c1ccc(-c2ccccc2)cc1`, the figures for the activity in assay [1] and in assay [2] were 60.4% and 56%, respectively.

With `Clc1ccc(-c2nc3n(n2)Cc2ccccc2-3)cc1`, the figures for the activity in assay [1] and in assay [2] were 65.8% and 76.6%, respectively.

In the case of `Cc1ccc(CN2[C@@H](Cc3ccccc3)C(=O)CS2(=O)=O)cc1`, the activity in assay [1] stood at 81%; in assay [2], 60.2%.

The values above are taken from PubChem BioAssay.
